Compounds with a hit are over-represented: about 4.1% of the library has one in this group of screens.
CSC inhib: cancer stem cell inhibition | 1.1% of 300,000 active | inhibition, % at 7.5 µM | cancer stem cell-like cells viability, luminescence; in the data active = inhibition above about 75%; inconclusive = no clear call, values can overlap the other calls; tested in HMLE shEcad cells
Beta cell apopt: beta cell apoptosis inhibition; protection from apoptosis, % (test concentration not listed); INS-1E cytokine-induced death, ATP luminescence, 48 h; percent of positive-control rescue, neutral wells zero; 0.8% of 300,000 active;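 active = Every replicate reaches about 75%, or at least half do and their mean reaches it too, limit read from the data; inconclusive = At least half of replicates reach the limit but their mean does not; inactive = Under half of replicates reach the limit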;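 also: 0% = cytokine-treated negative control wells and 100% = positive control rescue; higher means more ATP so stronger rescue from cytokine killing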
Mdm2-MdmX inh: disrupts the human Mdm2-MdmX interaction. SaOS-2 split-luciferase Mdm2/MdmX complementation, luminescence. inhibition, % at 8 µM. 3% of 330,000 active;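 active = inhibition of at least 50% at 8 µM in the primary screen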
A1 inh: inhibitors of the anti-apoptotic protein A1, read as caspase activation. caspase activation, % (test concentration not listed). 0.066% of 330,000 active. MEF A1-2A-BIM cells, Caspase-Glo 3/7 luminescence, 3 h; percent of clofoctol response, vehicle zero;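 active = over half of replicate activation scores above 10%, or exactly half above 10 with the replicate mean above 10; inconclusive = replicate mean below 10 yet half the replicates above 10; inactive = over half of replicates below 10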
aSyn UTR inh: MLPCN primary screen, SNCA 5' untranslated region. alpha-synuclein 5'UTR reporter, inhibitor activity. inhibition, % (tested at 7.5 µM). 0.82% of 300,000 active; in the data active = inhibition above about 60%; inconclusive = no clear call, values can overlap the other calls;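 also: H4 neuroglioblastoma cells stably carrying SNCA 5'UTR luciferase fusion; 0% = DMSO wells and 100% = positive control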
* = called active by the depositor.

What do the screens show for `CN(C)c1ccc(NC(=S)NC23CC4CC(CC(C4)C2)C3)cc1`?
Beta cell apopt: 111*; Mdm2-MdmX inh: 28; A1 inh: -1; aSyn UTR inh: -129

What do the screens show for `O=C(Cn1cc(S(=O)(=O)N2CCCC2)c(S(=O)(=O)N2CCCC2)c1)NCc1ccco1`?
CSC inhib: -7; Beta cell apopt: -7; Mdm2-MdmX inh: 10; A1 inh: -1; aSyn UTR inh: 0

How did c1ccc(N(c2ccccc2)c2nc(N3CCCC3)nc(-n3ccnc3)n2)cc1 do in these assays?
CSC inhib: 101*; Beta cell apopt: 24; Mdm2-MdmX inh: 28; A1 inh: -1; aSyn UTR inh: -5

How did COc1ccc(CNc2ncnc3sccc23)cc1 do in these assays?
CSC inhib: 2; Beta cell apopt: 75*; Mdm2-MdmX inh: 28; A1 inh: -1; aSyn UTR inh: -5

What do the screens show for `COc1cc(/C=C(/C#N)c2ccccc2F)ccc1OCc1ccccc1`?
CSC inhib: 116*; Beta cell apopt: -2; Mdm2-MdmX inh: 1; A1 inh: 0; aSyn UTR inh: -27

How did CNC(=O)C1C(=S)NC(N)=C(C#N)C1c1ccccc1 (stereo not drawn) do in these assays?
CSC inhib: 112*; Beta cell apopt: 15; Mdm2-MdmX inh: 11; A1 inh: 2; aSyn UTR inh: 6

What do the screens show for `C[C@@]12C(=O)Nc3ccc(F)cc3C(=O)N1[C@H]1c3cc(Br)ccc3OC[C@@H]1[C@@H]2c1ccccc1`?
CSC inhib: 41; Beta cell apopt: -6; Mdm2-MdmX inh: 37; A1 inh: 0

Results for CCCc1ccc(S(=O)(=O)NCc2nnc(SC)n2C)cc1 ?
CSC inhib: -1; Beta cell apopt: -2; Mdm2-MdmX inh: -25; A1 inh: 1; aSyn UTR inh: 16

Results for CCCCN(CC)CCCNC(=O)c1cc2c(=O)[nH]c3ccccc3c2s1 ?
CSC inhib: 6; Beta cell apopt: -2; Mdm2-MdmX inh: 24; A1 inh: 1; aSyn UTR inh: -29

Results for CCCCCCSc1ccc([C@@H]2[C@H]3C(=O)N(C)C(=O)[C@H]3[C@]3(C(=O)OC)CCCCN23)cc1OC ?
CSC inhib: -10; Beta cell apopt: 10; Mdm2-MdmX inh: 34; A1 inh: 1

Results for OCCN1CCN(C2CCC(c3ccc(F)cc3)c3ccc(F)cc32)CC1 (stereo not drawn) ?
CSC inhib: 83*; Beta cell apopt: 22; Mdm2-MdmX inh: 38; A1 inh: 0; aSyn UTR inh: 12

What do the screens show for `COc1ccc(-c2nc3ccccn3c2NCc2ccc3c(c2)OCO3)cc1`?
CSC inhib: 27; Beta cell apopt: 7; Mdm2-MdmX inh: -25; A1 inh: -4; aSyn UTR inh: -91

How did Cc1sc2ncnc(NCC(C)(C)N3CCOCC3)c2c1C do in these assays?
CSC inhib: -7; Beta cell apopt: 85*; Mdm2-MdmX inh: 32; A1 inh: 0; aSyn UTR inh: 17

What do the screens show for `CC1=C[C@H](C)[C@H](c2c(F)cccc2Cl)CC1=O`?
CSC inhib: -5; Beta cell apopt: -6; Mdm2-MdmX inh: 6; A1 inh: 0; aSyn UTR inh: -9

What do the screens show for `CC(=O)c1c(C)[nH]c(C(=O)OCCOc2ccccc2)c1C`?
CSC inhib: 15; Beta cell apopt: 8; Mdm2-MdmX inh: -11; A1 inh: -1; aSyn UTR inh: 67*

How did O=C(NNc1ccc(-c2csnn2)cc1)c1cc(Cl)cc(Cl)c1 do in these assays?
CSC inhib: 87*; Beta cell apopt: 1; Mdm2-MdmX inh: 15; A1 inh: 1; aSyn UTR inh: -38

Results for CCN(CC)CCOC(=O)c1ccc(NC(=O)CCCN2C(=O)S/C(=C/c3ccc(OC)cc3)C2=S)cc1 ?
CSC inhib: 23; Beta cell apopt: -2; Mdm2-MdmX inh: 48; A1 inh: -1; aSyn UTR inh: 97*

Results for COc1ccc(OC)c(CNC(=O)c2nn(C)c3c2CS(=O)(=O)c2ccccc2-3)c1 ?
CSC inhib: -12; Beta cell apopt: -4; Mdm2-MdmX inh: 5; A1 inh: 0; aSyn UTR inh: 24

Results for C1=C(c2sc3ccccc3c2-c2ccc(OCCN3CCOCC3)cc2)CCCC1 ?
CSC inhib: 88*; Beta cell apopt: 2; Mdm2-MdmX inh: 27; A1 inh: 0

How did CCOc1ccc(S(=O)(=O)NCCC(=O)NC2CCCCC2)cc1 do in these assays?
Beta cell apopt: 1; Mdm2-MdmX inh: 2; A1 inh: 1; aSyn UTR inh: -2
